Results on 28 compounds are retold here after ChEMBL document CHEMBL3433997, “St. Jude Leishmania screening dataset” (2016).

The structures appear in SMILES notation.

The term inhibition denotes the change of the read-out against control, counted positive when it falls.

The target in the assay is Glucose transporter (Leishmania mexicana) (UniProt O61059). As to the kind of experiment: ST_JUDE_LEISH: Cytotoxicity at 2uM final concentration against transgenic Leishmania Mexicana promastigotes LmGT2 that are glucose transport deficient and complemented with the L. Mexicana glucose transporter 2. Activity is measured by DNA content using SYBR green in vitro. The format is functional.
Turning to `COc1ccc(CNC2CCN(C)CC2)cc1-c1ccc(S(=O)(=O)NC2CCC2)cc1`, the inhibition amounted to 2.91%.
On to `COc1ccc(CN(C)CC(O)COc2ccc(NC(=O)c3cccc4c(=O)c5cccc(OC)c5[nH]c34)cc2)cc1OC` (stereo not drawn), for which the inhibition was 3.9%.
As to `O=C(NC1CCN(CCCOc2ccnc3cc(Cl)ccc23)C1)c1ccc(Br)cc1` (stereo not drawn), the inhibition turned out to be 7.14%.
Under `Cc1ccc(NC(=O)c2ccc3ncccc3c2)cc1OC1CCN(CCC(C)C)C1` (stereo not drawn) stands 3.54%; under `CC(C)(C)c1ccc(NC(=O)c2cccc(CN3CCCN(Cc4cccc(O)c4)CC3)c2)cc1`, 1.99%; under `Cc1cccc2nc(-c3cccc(-c4ccc(NC(=O)Nc5ccc6c(c5)OCO6)cc4)c3)[nH]c12`, 2.58%.
Under `O=C(Nc1ccc(Cl)c(Cl)c1)N[C@H]1CCN(CCCCCNC(=O)C2CC2c2ccc(Cl)c(Cl)c2)C1` (stereo partly drawn) stands 10.6%.
As for `COc1cc(C(F)(F)F)nc2c(CNCCCNc3cc(=O)c4ccccc4[nH]3)scc12`, the inhibition was 0.55%.
Then `Cc1nc(Nc2cc(Cl)ccc2O)nc(Nc2cc(Cl)ccc2O)c1[N+](=O)[O-]`, with 1.45%; and `CCc1c(CCNCCc2cccc(CCNCCc3ccc(OC)c(OC)c3CC)c2)ccc(OC)c1OC`, with 0.27%.
Take `Cc1cccc(CNc2nc(C)cc(N[C@@H](Cc3ccccc3)C(=O)NC3CCCC3)n2)c1`: the inhibition stood at 7.72%.
Then `O=C(CCOc1ccccc1)NCC1CCCO1` (stereo not drawn), with 1.06%; and `O=C(Nc1ccc(Cn2ncc(N3CCCNCC3)c(Cl)c2=O)cc1)Nc1ccc(SC(F)(F)F)cc1`, with -1.22%.
Turning to `CCCn1c(O)nnc1SCC(=O)Nc1cc(C(F)(F)F)ccc1Cl`, the inhibition worked out at 6.33%.
Then `N#Cc1ccc(-c2ccc(C(=O)Nc3ccc4c(c3)CCN(C3CCC3)CC4)nc2)cc1`, with 2.04%; and `CCOc1cc[nH]c(=O)n1`, with -0.68%.
With `COc1cc2nc(N3CCN(C(=O)c4c(Cl)nsc4-c4ccccc4Cl)CC3)nc(N)c2cc1OC`, the inhibition amounted to 5.08%.
Under `CCCOc1ccc(N2C(N)=NC(N)=NC2(C)C)cc1` stands 2.09%.
Under `COc1cccc(CN2CCCC(OC(c3ccc(F)cc3)c3ccc(F)cc3)C2)c1O` (stereo not drawn) stands -1.69%.
As for `COc1ccccc1C1CCN(C2CCC(NC(=O)c3cc4cc(C(C)C)ccc4[nH]3)CC2)CC1` (stereo not drawn), the inhibition was 9.55%.
Under `OCC1CCCCN1Cc1cccc(-c2cccc(-c3nc4ccccc4[nH]3)c2)c1` (stereo not drawn) stands 4.46%; under `CCn1c(-c2nonc2N)nc2cnc(Oc3cccc(NC(=O)c4ccc(OCCN5CCCCC5)cc4)c3)cc21`, 13.7%; under `Cc1cc(Nc2ccc(O)cc2)nc2cc(O)ccc12`, 3.51%.
Under `CN(C)CCC1CCN(CCS(=O)(=O)c2cccc(Nc3ncc(-c4cccc(F)c4)cn3)c2)CC1` stands 9.03%; under `COc1ccc(-c2ccc(S(=O)(=O)Nc3cc4c(cc3OC(C)C)CCN(C)CC4)cc2)cc1`, 1.21%; under `FC(F)(F)c1ccc2[nH]ccc(=NN=Cc3cccnc3)c2c1`, 5.22%.
Under `CN(C)CCOc1ccc2nc(-c3cccc(OCc4ccccc4)c3)[nH]c2c1C#N` stands 1.74%.
For the compound `CCOc1ccc(NC(=O)c2cccc(CN3CCCN(Cc4cccc(O)c4)CC3)c2)cc1`, the inhibition amounted to 0.81%.
